Compound activity: PubChem BioAssay, several laboratories
Sampled rows, rich in hits. Any-hit rate of the full collection: about 3.1%.
EP2 antag: blocks the human prostaglandin E2 receptor EP2 | inhibition, % at 25 µM | P43116 | hit rate 0.52% among 260,000 | AID 1422 | C6 glioma cells expressing human EP2, cAMP TR-FRET; cells stimulated with saturating PGE2;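 active means percent inhibition above 40 after rounding to a whole number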;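 further: rat C6 glioma host cells with rolipram phosphodiesterase inhibitor present; the protocol text gives 20 µM as final concentration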
Target sequence (P43116 whole entry, looked up): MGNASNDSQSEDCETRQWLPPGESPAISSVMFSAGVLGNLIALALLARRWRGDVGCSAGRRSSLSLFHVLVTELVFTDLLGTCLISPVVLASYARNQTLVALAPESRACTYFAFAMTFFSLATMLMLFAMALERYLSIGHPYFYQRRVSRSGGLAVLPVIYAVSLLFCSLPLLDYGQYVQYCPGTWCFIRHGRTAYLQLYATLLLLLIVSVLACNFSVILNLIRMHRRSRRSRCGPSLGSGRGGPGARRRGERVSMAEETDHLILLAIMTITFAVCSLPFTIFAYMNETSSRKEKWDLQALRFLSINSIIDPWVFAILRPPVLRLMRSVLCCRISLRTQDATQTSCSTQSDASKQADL
Cl transport mod: KCC2 (human) Cl- transport modulation. Q9H2X9. hit rate 2.2% among 190,000. KCC2 cells, thallium flux FluoZin-2 fluorescence. B-score of Tl+ flux slope (higher = more flux/activation; lower = inhibition) at 10 µM. AID 1456;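 active means thallium flux slope and its plate-corrected score both differing from the plate sample mean at a set confidence after two filtering rounds, in either direction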;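 further: slope of fluorescence scaled to starting intensity during 10 to 20 s after thallium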
S1P3 antag: blocks the human S1P3 receptor | CHO S1P3 NFAT-BLA reporter, FRET fluorescence, antagonist mode | Q99500 | inhibition, % at 4.98 µM | AID 485 | hit rate 0.27% among 170,000;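 active means inhibition above the plate cutoff, the mean inhibition of test wells on that plate plus 3 SD, cut at about 28% in these data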;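 further: cells challenged with S1P at its EC80 of 0.8 µM; blue over green emission ratio from cleaved BLA substrate after 4 h stimulation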
Target sequence (Q99500 whole entry, looked up): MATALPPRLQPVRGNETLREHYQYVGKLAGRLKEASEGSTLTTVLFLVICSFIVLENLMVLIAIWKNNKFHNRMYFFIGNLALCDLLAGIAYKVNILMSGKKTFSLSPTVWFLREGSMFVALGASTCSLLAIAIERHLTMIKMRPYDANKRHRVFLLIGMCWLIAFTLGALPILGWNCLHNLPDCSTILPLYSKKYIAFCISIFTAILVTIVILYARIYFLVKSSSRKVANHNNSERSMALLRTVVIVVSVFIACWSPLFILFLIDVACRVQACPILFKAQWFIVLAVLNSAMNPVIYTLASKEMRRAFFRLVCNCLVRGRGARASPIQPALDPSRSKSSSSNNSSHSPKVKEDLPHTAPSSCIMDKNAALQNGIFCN
EP2 mod: EP2 receptor (human) modulation; hit rate 0.83% among 260,000; EP2-expressing cells, cAMP HTRF FRET, PGE2 co-stimulation; induction, % at 25 µM;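 active means compounds whose cAMP rise, as percent of the full-agonist control response, exceeds 60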;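 further: rat C6 glioma line stably carrying human EP2 under a CMV promoter; the protocol text gives 20 µM as final concentration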
KCC2 sec1: confirmation of human KCC2 transport modulators; shares compounds with Cl transport mod; normalised thallium flux (F/F0 slope) at 10 µM; HEK293-KCC2, thallium flux, FluoZin2 fluorescence; active compounds read high; hit rate 15% among 3,700;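 active means thallium flux slope above the same plate's solvent-only control mean plus 3 SD; inconclusive means the two replicate wells disagree; inactive means no significant difference from solvent-only control wells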
KCC2 bumet counter: thallium flux despite bumetanide block in KCC2 cells, secondary assay 3; hit rate 49% among 3,700; normalized thallium flux at 10 µM; AID 1714; shares compounds with Cl transport mod; HEK293-KCC2 + bumetanide/ouabain, thallium flux FluoZin2; active compounds read high;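 active means thallium entry rate above the same plate's blocked-transporter control wells by more than 3 SD; inconclusive means the two repeat wells disagree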;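 further: raw slope of fluorescence over initial fluorescence between 10 and 20 s after thallium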
KCC2 sec2: KCC2 (human) modulation, second secondary assay. shares compounds with Cl transport mod. HEK293-KCC2, thallium flux FluoZin2 fluorescence; actives lie on both sides; F/F0 rise rate, 10–20 s post-thallium. normalized thallium flux at 10 µM. hit rate 23% among 3,700;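 active means thallium flux slope more than 3 SD above or below the plate's solvent-only control mean, mostly below; inconclusive means the two repeat wells disagreed; inactive means no significant shift from solvent-only controls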
HEK counter1: counter-screen for KCC2 modulators: effect in parental HEK293 cells. thallium flux rate (normalised fluorescence) at 10 µM. hit rate 46% among 3,700. AID 1716. thallium flux FluoZin2, ouabain; baseline-ratio fluorescence slope, 10–20 s after thallium. shares compounds with Cl transport mod;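 active means thallium flux rate significantly above the same plate's solvent-only control wells, beyond their mean plus 3 SD; inconclusive means the two replicate wells gave conflicting results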
KCC2 ouabain: KCC2 (human) modulation, ouabain retest; raw Tl+ flux slope (below DMSO = inhibition, above = activation) at 10 µM; AID 1717; hit rate 48% among 3,700; shares compounds with Cl transport mod; HEK293-KCC2, thallium flux FluoZin2 fluorescence; bidirectional: low = inhibitor, high = activator;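 active means thallium flux slope beyond 3 SD from same-plate DMSO control mean in most replicates, usually higher, sometimes lower; inconclusive means repeat tests gave conflicting results; inactive means no significant difference from controls in most replicates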;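 further: slope of initial-normalized fluorescence between seconds 10 and 20 after thallium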
HEK293 Tl flux2: acts in parental HEK cells, second KCC2 counter-screen; HEK293 parental, thallium flux FluoZin-2 fluorescence slope; AID 1718; hit rate 33% among 3,700; thallium flux slope at 10 µM; shares compounds with Cl transport mod;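 active means thallium flux slope above the same plate's solvent-control mean plus 3 SD in both duplicate wells; inconclusive means duplicate wells that disagreed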;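 further: run without ouabain in cells lacking the KCC2 cotransporter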
A number is an active result.

Results for COC(=O)c1ccc(NC(=S)NN2CCCCC2c2cccnc2)cc1 (configuration not stated) ?
EP2 antag: inactive; Cl transport mod: inactive; S1P3 antag: inactive; EP2 mod: inactive

What do the screens show for `Oc1oc(-c2ccccc2)nc1C=Nc1ccccc1`?
Cl transport mod: inactive; EP2 mod: inactive

What do the screens show for `CCc1nnc(NC(=O)CSc2nnnn2-c2ccc(C)c(C)c2)s1`?
EP2 antag: inactive; EP2 mod: inactive

What do the screens show for `O=C(CCc1ccccc1)NNC(=O)c1ccc(F)cc1`?
EP2 antag: inactive; Cl transport mod: inactive; S1P3 antag: inactive; EP2 mod: inactive

What do the screens show for `CN1CCN(S(=O)(=O)c2cccc(C(=O)Nc3nc(-c4ccccc4)cs3)c2)CC1`?
Cl transport mod: -3.04; EP2 mod: inactive; KCC2 sec1: inactive; KCC2 bumet counter: inactive; KCC2 sec2: inactive; HEK counter1: inconclusive; KCC2 ouabain: inactive; HEK293 Tl flux2: inactive

What do the screens show for `O=C(CCc1ccccc1)N1CCC(n2nnc3ccccc3c2=O)CC1`?
EP2 antag: inactive; EP2 mod: inactive

Results for Cc1ccc(C(=O)Nc2nnc(-c3ccco3)o2)cc1C ?
EP2 antag: inactive; Cl transport mod: 7.98; S1P3 antag: inactive; EP2 mod: inactive; KCC2 sec1: 0.013; KCC2 bumet counter: 0.0389; KCC2 sec2: inactive; HEK counter1: 0.0194; KCC2 ouabain: 0.0377; HEK293 Tl flux2: 0.0111

What do the screens show for `CC1=CN2C(=N)/C(=C/c3ccc(Sc4ccc(C)cc4)o3)C(=O)N=C2S1`?
EP2 antag: inactive; Cl transport mod: 16; S1P3 antag: inactive; EP2 mod: inactive; KCC2 sec1: inactive; KCC2 bumet counter: 0.03; KCC2 sec2: inconclusive; HEK counter1: 0.042; KCC2 ouabain: 0.032; HEK293 Tl flux2: 0.021

How did O=C1C(Cl)=C(Nc2ccccc2)C(=O)c2ccccc21 do in these assays?
EP2 antag: inactive; Cl transport mod: 4.45; S1P3 antag: inactive; EP2 mod: inactive; KCC2 sec1: inactive; KCC2 bumet counter: inactive; KCC2 sec2: inactive; HEK counter1: inactive; KCC2 ouabain: inactive; HEK293 Tl flux2: inactive

What do the screens show for `O=C(/C=C/c1ccccc1)NCCSCc1ccccc1Cl`?
EP2 antag: inactive; Cl transport mod: -3.8; EP2 mod: inactive; KCC2 sec1: inactive; KCC2 bumet counter: inactive; KCC2 sec2: inactive; HEK counter1: inactive; KCC2 ouabain: 0.017; HEK293 Tl flux2: inactive

How did CC(=O)c1ccc(NC(=O)COC(=O)c2ccccn2)cc1 do in these assays?
EP2 antag: inactive; EP2 mod: inactive

What do the screens show for `C=C(C)Cn1c(CCCNC(=O)CC)nc2ccccc21`?
EP2 antag: inactive; Cl transport mod: -4.97; EP2 mod: inactive; KCC2 sec1: inactive; KCC2 bumet counter: inactive; KCC2 sec2: inactive; HEK counter1: inactive; KCC2 ouabain: inactive; HEK293 Tl flux2: inactive

Results for O=C(CSc1ccc(-c2ccc(F)cc2)nn1)NCC1CCCO1 (configuration not stated) ?
EP2 antag: inactive; Cl transport mod: inactive; S1P3 antag: inactive; EP2 mod: inactive

How did Fc1ccc(C2c3[nH]c4ccccc4c3CCN2CCCn2cccn2)cc1 (configuration not stated) do in these assays?
EP2 antag: inactive; Cl transport mod: inactive; S1P3 antag: inactive; EP2 mod: inactive

What do the screens show for `Cc1cccc(C(=O)Nc2cccc(C(=O)N3CCOCC3)c2)c1`?
EP2 antag: inactive; Cl transport mod: 4.25; EP2 mod: inactive; KCC2 sec1: inactive; KCC2 bumet counter: inactive; KCC2 sec2: inactive; HEK counter1: inactive; KCC2 ouabain: inactive; HEK293 Tl flux2: inactive

How did Cc1occc1C(=O)N/N=C/c1ccc(Br)s1 do in these assays?
EP2 antag: inactive; Cl transport mod: 78.4; S1P3 antag: inactive; EP2 mod: inactive; KCC2 sec1: inconclusive; KCC2 bumet counter: 0.0297; KCC2 sec2: inactive; HEK counter1: 0.0363; KCC2 ouabain: 0.0523; HEK293 Tl flux2: 0.0216

How did CC1CN(S(=O)(=O)c2ccc(C(=O)Nc3nnc(-c4ccccn4)o3)cc2)CC(C)O1 (configuration not stated) do in these assays?
EP2 antag: inactive; Cl transport mod: inactive; S1P3 antag: inactive; EP2 mod: inactive

Results for COc1cccc(C(=O)N(Cc2cc3cc(C)cc(C)c3[nH]c2=O)CC2CCCO2)c1 (configuration not stated) ?
EP2 antag: inactive; EP2 mod: inactive

How did COc1ccc(-n2ncc3c(=O)n(CC(=O)Nc4ccc(OCc5ccccc5)cc4)cnc32)cc1 do in these assays?
EP2 antag: inactive; EP2 mod: inactive

What do the screens show for `CC(=O)N(CCc1ccccc1)Cc1cc2cccc(C)c2n2nnnc12`?
EP2 antag: inactive; EP2 mod: inactive

How did O=C(O)c1cc(Cl)c(Cl)cc1C(=O)NCCc1ccncc1 do in these assays?
EP2 antag: inactive; EP2 mod: inactive

What do the screens show for `O=C(NC(=S)NN1CCCCC1c1cccnc1)c1ccc(Br)cc1` (configuration not stated)?
EP2 antag: inactive; Cl transport mod: 65; S1P3 antag: inactive; EP2 mod: inactive; KCC2 sec1: 0.033; KCC2 bumet counter: 0.099; KCC2 sec2: 0.046; HEK counter1: 0.04; KCC2 ouabain: 0.066; HEK293 Tl flux2: 0.02

What do the screens show for `O=c1oc2ccccc2c(Nc2ccc3ccccc3c2)c1[N+](=O)[O-]`?
EP2 antag: inactive; Cl transport mod: -3.78; EP2 mod: inactive; KCC2 sec1: inactive; KCC2 bumet counter: inactive; KCC2 sec2: inactive; HEK counter1: inactive; KCC2 ouabain: 0.0152; HEK293 Tl flux2: inactive

How did CC(=O)c1cccc(NC(=O)Nc2ccc(C(=O)N3CCCC3)cc2)c1 do in these assays?
EP2 antag: inactive; Cl transport mod: 7.36; S1P3 antag: inactive; EP2 mod: inactive; KCC2 sec1: inconclusive; KCC2 bumet counter: inactive; KCC2 sec2: inactive; HEK counter1: inactive; KCC2 ouabain: inactive; HEK293 Tl flux2: inactive

Results for C#CCNC(=O)C1=C[C@H](c2csc3ccccc23)[C@@H](CCCO)[C@H](OCC)O1 ?
EP2 antag: inactive; Cl transport mod: inactive; S1P3 antag: inactive; EP2 mod: inactive

How did O=C(Nc1nc(-c2ccccc2)cs1)c1cccs1 do in these assays?
EP2 antag: inactive; Cl transport mod: inactive; S1P3 antag: inactive; EP2 mod: inactive; KCC2 sec1: inconclusive; KCC2 bumet counter: 0.00941; KCC2 sec2: inactive; HEK counter1: inactive; KCC2 ouabain: inconclusive; HEK293 Tl flux2: inactive
